# Assay results from PubChem BioAssay AID463173 (ICCB-Longwood Screening Facility, Harvard Medical School, 2010).
# Screen size: about 52,000 compounds; about 4,300 (8.3%) were called active. No stated cut-off is given here; in the data, active means survival mostly below about 52% (no sharp cut-off); inactive means mostly above about 56%. This excerpt belongs to a sample that is enriched for actives.
# Tested on: DeltatarO mutant
# Assay: S. aureus survival, RN4220 and DeltatarO strains – OD600, teichoic acid synthesis inhibitors, primary screen (AID 463173)
# Details: S. aureus RN4220 wild type/DeltatarO growth, OD600, 18 h, stronger effect = lower value, screened at 18.75 µg/mL (by protocol)
row,SMILES,survival
1,CCOC(=O)c1ccc(NC(=O)CCc2c(C)nc3c(-c4ccc(F)cc4)c(C)nn3c2C)cc1,61% (inactive)
2,Cc1ccc(C)c(Nc2nn3c(=O)c4ccc(C(=O)NCc5cccs5)cc4nc3s2)c1,65% (inactive)
3,O=c1[nH]c(SCc2ccc(F)cc2)nc2c1CCCC2,63% (active)
4,COCCCNC(=O)c1ccc(Cn2c(=O)c3ccccc3n(Cc3ccc(Cl)cc3)c2=O)cc1,89% (inactive)
5,CCN(CC)c1ccc(-c2nc(-c3ccco3)no2)cc1[N+](=O)[O-],47% (inactive)
6,O=C1CSC2(C(=O)N(Cc3ccccc3F)c3ccccc32)N1c1cccc(C(F)(F)F)c1 (stereo unspecified),87% (inactive)
7,CCOc1ccc(N2CC(NC(=O)C3CCCCC3)CC2=O)cc1 (stereo unspecified),75% (inactive)
8,Nc1cnc2cccc3c2c1-c1ccccc1C3=O,86% (inactive)
9,Cc1c(C(=O)NCc2ccc(Cl)cc2)sc2nc3n(c(=O)c12)CCCCC3,51% (active)
10,CC1=C(C(=O)Nc2ccc(Cl)cc2)C(c2ccccc2C)n2ncc(C(=O)Nc3ccc(C)cc3)c2N1 (stereo unspecified),54% (inactive)
11,CCn1c(-c2ccc(S(=O)(=O)N3CCOCC3)cc2)csc1=Nc1ccc(C)c(Cl)c1,73% (inactive)
12,CCOc1ccc(-c2cnc(NCc3ccc(OC)cc3OC)n2C)cc1,37% (active)
13,O=C(Nc1ccc2nn(-c3ccc(Cl)cc3)nc2c1)c1cc2ccccc2o1,65% (inactive)
14,CCCC(=O)Nc1nnc(S(=O)(=O)N(C)c2ccccc2)s1,108% (inactive)
15,CC(C)(C)OC(=O)N1CCC(c2c(C(=O)NCc3ccc(F)cc3)cnn2-c2ccc(F)cc2)CC1,-5% (active)
16,O=S(=O)(c1ccc2nc(N3CCN(c4cccc(Cl)c4)CC3)ccc2c1)N1CCCCC1,81% (inactive)
17,O=C(Nc1nnc(S(=O)(=O)N2CCCc3ccccc32)s1)c1ccccc1Cl,28% (active)
18,CCN(c1ccccc1)c1nnc(NC(=O)Nc2ccc(C)cc2)s1,89% (inactive)
19,CNC(=O)c1cc(-c2ccc(OC)cc2)nc2ccccc12,77% (inactive)
20,O=C(COc1ccc(Cl)cc1)OCc1cc(=O)n2nc(-c3cccs3)sc2n1,-4% (active)
21,COc1ccc(CCN(Cc2cc3cc(C)ccc3n3nnnc23)C(=O)N(C)C)cc1OC,86% (inactive)
22,CC(=O)N1CCCc2cc(S(=O)(=O)N3CCCC(C(=O)Nc4ccc(C)cc4C)C3)ccc21 (stereo unspecified),71% (inactive)

row,SMILES,survival
1,Cc1nc2cc(-c3cccc(F)c3)nn2c(C)c1CCC(=O)Nc1ccccc1C(N)=O,61% (inactive)
2,COc1cccc(Cc2nc3ccccc3nc2SCC(=O)Nc2cc(OC)ccc2OC)c1,47% (active)
3,CCC(=O)Nc1ccc(-c2nnc3c4ccccc4c(C)nn23)cc1,90% (inactive)
4,CCSc1nc2c([nH]c3ccccc32)c(=O)n1CC,68% (inactive)
5,COc1ccc(-c2noc(CC(=O)N(C)c3cccc(C)c3)n2)cc1,68% (inactive)
6,CC(=O)OCc1cnc(C)c2oc(=O)c(C(=O)Nc3ccc(C)cc3Cl)cc12,128% (inactive)
7,COc1ccccc1N1CCN(C(CNC(=O)C(=O)NCCN(C)C)c2cccnc2)CC1 (stereo unspecified),69% (inactive)
8,COc1ccc(CC(=O)NCC(c2ccc(Cl)cc2)N2CCOCC2)cc1 (stereo unspecified),71% (inactive)
9,CNC(=O)C1CCC(Cn2c(=O)c3sccc3n(CC(=O)NCc3ccc(C)cc3)c2=O)CC1 (stereo unspecified),80% (inactive)
10,CCn1cc(C(=O)N2CCN(c3cc(Cl)ccc3C)CC2)c2cc(OC)c(OC)cc2c1=O,64% (inactive)
11,CCc1ccc(NS(=O)(=O)c2ccc3[nH]cc(C(=O)NCc4ccc(C)cc4)c(=O)c3c2)cc1,65% (inactive)
12,COc1cc2[nH]c(=O)n(CCCCCC(=O)N3CCN(c4ccc(Cl)cc4)CC3)c(=O)c2cc1OC,67% (inactive)
13,Cc1cccc(CNC(=O)c2ccc(Cn3c(SCc4ccccc4)nc4cccnc43)cc2)c1,92% (inactive)
14,Cc1nc2ncnn2c(C)c1CCC(=O)N1CCN(c2ccc(F)cc2)CC1,89% (inactive)
15,O=C(Nc1ccccc1)c1ccc(Cl)c(S(=O)(=O)Nc2ccccc2)c1,43% (active)
16,COc1ccc(OC)c(CNCc2c(C(=O)O)n(Cc3cccc(F)c3)c3cc(OC)ccc23)c1,-1% (active)
17,CCOc1ccc(/C=C/C(=O)Nc2sc3c(c2C(=O)OC)C(C(=O)OC)CC3)cc1 (stereo unspecified),56% (inactive)
18,CCOc1ccc(C2Nc3ccccc3-c3nnc(SCc4ccccc4)nc3O2)cc1OC (stereo unspecified),50% (inactive)
19,CCC(=O)N1CCc2cc(Br)cc(S(=O)(=O)CCC(=O)NCCc3ccccc3Cl)c21,72% (inactive)
20,O=C(C1CCN(c2ncnc3c2nc2n3CCCCC2)CC1)N1CCN(c2ccc(Cl)cc2)CC1,81% (inactive)
21,COc1ccc(S(=O)(=O)N(CCc2ccccc2)CC(=O)NCc2ccccc2)cc1OC,62% (inactive)
22,COC(=O)c1ccccc1NC(=O)CCC(=O)N1CCOc2ccccc21,65% (inactive)

row,SMILES,survival
1,CCc1cccc(NC(=O)Cn2c(C(=O)OC)cc3occc32)c1,92% (inactive)
2,CCOc1cc(C2C(C(=O)Nc3ccccc3)=C(C)Nc3ncnn32)cc(Br)c1O (stereo unspecified),102% (inactive)
3,COc1cccc(Cn2c(NCc3ccc(C)cc3)nc3c2c(=O)n(C)c(=O)n3C)c1,79% (inactive)
4,CCOc1ccc(CNC(=O)C(C)n2ncn3cccc3c2=O)cc1 (stereo unspecified),69% (inactive)
5,Cc1cc(Cl)ccc1NC(=O)CCCn1nc(C)c2c(C)n(-c3ccccc3)nc2c1=O,112% (inactive)
6,COCCn1c(SCC(=O)c2ccc(C)cc2)nc2cc(C(=O)NC3CCCC3)ccc2c1=O,89% (inactive)
7,O=C(Cn1c(=O)n2nc(-c3cccc(F)c3)nc2c2ccccc21)N1CCN(c2ccccc2F)CC1,116% (inactive)
8,Cc1ccccc1CNC(=O)c1ccc(CSc2nc3cccnc3n2Cc2ccccc2)cc1,55% (inactive)
9,NC(=O)/C=C/C(=O)Nc1ccc2c(c1)OCO2,33% (active)
10,Cc1ccc(C2=NN(CC(=O)NCCC(C)C)C(=O)CC2)cc1,37% (active)
11,O=C(NCc1cccc(F)c1)C1CCN(c2nn3cc(-c4ccc(F)cc4)nc3s2)CC1,87% (inactive)
12,COc1ccc(CCNS(=O)(=O)c2ccc(F)c(C(=O)Nc3ccc(Cl)cc3)c2)cc1OC,104% (inactive)
13,COc1ccc2nc(NS(=O)(=O)c3ccc(C)cc3)c(Nc3cc(Cl)ccc3OC)nc2c1,22% (active)
14,Cc1ccc2c(=O)cc(C(=O)Nc3c(C(=O)c4ccccc4)oc4ccccc34)oc2c1C,82% (inactive)
15,COc1ccc2sc(C)[n+](CCO)c2c1,81% (inactive)
16,COc1cc2nc(NCc3ccccc3Cl)n3nc(-c4cccnc4)nc3c2cc1OC,105% (inactive)
17,N#CCOc1nc(OCC#N)nc(OCC#N)n1,1% (active)
18,CN(C)CCNC(=O)Cn1nc(N2CCN(c3ccccc3)CC2)ccc1=O,86% (inactive)
19,CC(C)(C)C1CCc2nc(NC(=O)Cc3ccc(Cl)cc3)sc2C1 (stereo unspecified),18% (active)
20,Cc1ccc(C(=O)NCCSc2c(C)[nH]c3ccccc23)cc1C,55% (inactive)
21,COc1ccccc1N(CC(=O)NCCSc1ccccc1)S(=O)(=O)c1ccc(C)cc1,62% (inactive)
22,COc1ccc(C)c2sc(N(Cc3cccnc3)C(C)=O)nc12,80% (inactive)
